# From the supplement of paper PMC8728848
# Only a selection was taken, and the strongest signals are over-represented in it overall.
# Assays:
# Assay in all cases: glycan array binding signal (z-score within array); higher = stronger binding
# Conditions in all cases: glycan notation: IUPAC condensed, linker removed
# [1] = target: Gal6S(b1-4)GlcNAc6S
# How it was run: (§1)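 From the Consortium for Functional Glycomics database, 3228 arrays were curated, keeping only those whose protein sequence was available. Binding is given as a within-array Z-score averaged across arrays sharing a protein sequence and across linkers. Negative Z-scores can be read as non-binding.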
# [2] = target: GalNAc(b1-3)Gal(a1-4)Gal(b1-4)GlcNAc(b1-3)Gal(b1-4)Glc
# How it was run: as §1
# [3] = target: GalNAc4S6S(b1-4)GlcNAc
# How it was run: as §1
# [4] = target: Glc(b1-4)Glc
# How it was run: as §1
# [5] = target: GlcA(b1-6)Gal
# How it was run: as §1
# [6] = target: GlcNAc(a1-4)Gal(b1-4)GalNAc
# How it was run: as §1
# [7] = target: GlcNAc(b1-2)[GlcNAc(b1-6)]Man(a1-6)[GlcNAc(b1-2)Man(a1-3)]Man(b1-4)GlcNAc(b1-4)GlcNAc
# How it was run: as §1
# [8] = target: GlcNAc(b1-2)[GlcNAc(b1-6)]Man(a1-6)[GlcNAc(b1-4)][GlcNAc(b1-2)Man(a1-3)]Man(b1-4)GlcNAc(b1-4)GlcNAc
# How it was run: as §1
# [9] = target: GlcNAc(b1-4)GlcNAc(b1-4)GlcNAc(b1-4)GlcNAc(b1-4)GlcNAc(b1-4)GlcNAc
# How it was run: as §1
# [10] = target: Kdn(a2-3)Gal(b1-3)GalNAc
# How it was run: as §1
# [11] = target: Man(a1-2)Man(a1-3)[Man(a1-6)]Man(a1-6)[Man(a1-2)Man(a1-3)]Man(b1-4)GlcNAc(b1-4)GlcNAc
# How it was run: as §1
# [12] = target: Neu5Ac(a2-3)Gal(b1-3)GlcNAc6S
# How it was run: as §1
# [13] = target: Neu5Ac(a2-3)Gal(b1-3)[GlcNAc(b1-6)]GalNAc
# How it was run: as §1
# [14] = target: Neu5Ac(a2-3)Gal(b1-3)[Neu5Ac(a2-6)]GlcNAc(b1-3)[Fuc(a1-3)[Gal(b1-4)]GlcNAc(b1-6)]Gal(b1-4)Glc
# How it was run: as §1
# [15] = target: Neu5Ac(a2-3)Gal(b1-4)Glc
# How it was run: as §1
# [16] = target: Neu5Ac(a2-3)Gal(b1-4)GlcNAc(b1-2)Man
# How it was run: as §1
# [17] = target: Neu5Ac(a2-3)Gal(b1-4)GlcNAc(b1-3)Gal(b1-4)GlcNAc(b1-2)Man(a1-3)[Neu5Ac(a2-3)Gal(b1-4)GlcNAc(b1-3)Gal(b1-4)GlcNAc(b1-2)Man(a1-6)]Man(b1-4)GlcNAc(b1-4)GlcNAc
# How it was run: as §1
# [18] = target: Neu5Ac(a2-3)Gal(b1-4)GlcNAc(b1-3)Gal(b1-4)GlcNAc(b1-3)Gal(b1-4)GlcNAc(b1-2)Man(a1-3)[Neu5Ac(a2-3)Gal(b1-4)GlcNAc(b1-3)Gal(b1-4)GlcNAc(b1-3)Gal(b1-4)GlcNAc(b1-2)Man(a1-6)]GalNAc
# How it was run: as §1
# [19] = target: Neu5Ac(a2-3)Gal(b1-4)GlcNAc(b1-3)[Neu5Ac(a2-3)Gal(b1-4)GlcNAc(b1-6)]GalNAc
# How it was run: as §1
# [20] = target: Neu5Ac(a2-3)Gal(b1-4)[Fuc(a1-3)]GlcNAc(b1-2)Man
# How it was run: as §1
# [21] = target: Neu5Ac(a2-6)Gal(b1-4)GlcNAc(b1-2)Man(a1-3)[GlcNAc(b1-2)Man(a1-6)]Man(b1-4)GlcNAc(b1-4)GlcNAc
# How it was run: as §1
# [22] = target: Neu5Ac(a2-6)Gal(b1-4)GlcNAc(b1-2)Man(a1-3)[Neu5Ac(a2-3)Gal(b1-4)GlcNAc(b1-2)Man(a1-6)]Man(b1-4)GlcNAc(b1-4)GlcNAc
# How it was run: as §1
# [23] = target: Neu5Ac(a2-6)Gal(b1-4)GlcNAc(b1-2)Man(a1-3)[Neu5Ac(a2-6)Gal(b1-4)GlcNAc(b1-2)Man(a1-6)]Man(b1-4)GlcNAc(b1-4)[Fuc(a1-6)]GlcNAc
# How it was run: as §1
# [24] = target: Neu5Ac(a2-6)Gal(b1-4)GlcNAc6S
# How it was run: as §1
# [25] = target: Neu5Ac(a2-6)GlcNAc(b1-4)GlcNAc(b1-4)GlcNAc
# How it was run: as §1
# [26] = target: Neu5Ac(a2-8)Neu5Gc(a2-3)Gal(b1-4)GlcNAc
# How it was run: as §1
# [27] = target: Neu5Ac9Ac(a2-3)Gal(b1-4)GlcNAc
# How it was run: as §1
# [28] = target: Neu5Ac9Ac(a2-6)Gal(b1-4)GlcNAc
# How it was run: as §1
# [29] = target: Neu5Gc(a2-3)Gal(b1-4)GlcNAc
# How it was run: as §1
binder,measurement,setting,value
Epa2 (Candida glabrata) (protein) MGSSHHHHHHSSGLVPRGSHMASSKDPTSFPMGCSPQVLKTQPGLAVKLYSYGHPVPGCAYNTYQYPDFPRSGYKKERKLADITGVNGRIDIDLKPNDPCRVLSGNLPSNYNYQNTLTYTNFTMILYGYFQPKVTGYHTFNLEADDLLFMNLGAGNAFDCCRAESTLDNFGNYQSYSIWGTDKATADLTVFLVSGIYYPIRLFYVNRDNNAVLDFSFSTEFNKEIIHDFTSYFFSASDEEQCPGNI,glycan array binding signal (z-score),[1],2.81
same,glycan array binding signal (z-score),[2],1.03
same,glycan array binding signal (z-score),[3],0.176
same,glycan array binding signal (z-score),[4],0.058
same,glycan array binding signal (z-score),[5],0.586
same,glycan array binding signal (z-score),[6],-0.65
same,glycan array binding signal (z-score),[7],-0.896
same,glycan array binding signal (z-score),[8],-0.884
same,glycan array binding signal (z-score),[9],-0.072
same,glycan array binding signal (z-score),[10],2.25
same,glycan array binding signal (z-score),[11],-1.18
same,glycan array binding signal (z-score),[12],0.604
same,glycan array binding signal (z-score),[13],-0.044
same,glycan array binding signal (z-score),[14],0.369
same,glycan array binding signal (z-score),[15],0.776
same,glycan array binding signal (z-score),[16],3.5
same,glycan array binding signal (z-score),[17],0.377
same,glycan array binding signal (z-score),[18],2.23
same,glycan array binding signal (z-score),[19],3.03
same,glycan array binding signal (z-score),[20],-0.325
same,glycan array binding signal (z-score),[21],-0.681
same,glycan array binding signal (z-score),[22],-0.821
same,glycan array binding signal (z-score),[23],-0.149
same,glycan array binding signal (z-score),[24],-0.614
same,glycan array binding signal (z-score),[25],-0.626
same,glycan array binding signal (z-score),[26],-1.11
same,glycan array binding signal (z-score),[27],-0.074
same,glycan array binding signal (z-score),[28],-0.169
same,glycan array binding signal (z-score),[29],-0.248
